In PubChem BioAssay AID624330 (Southern Research Specialized Biocontainment Screening …, 2012):
In all, about 340,000 compounds went through this assay and about 2,100 (0.62%) were called active.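 The calls were made as follows: active = first-screen hits whose inhibition reached a set limit at any dose in the follow-up dose series; inconclusive = inhibition above the set first-screen limit but never retested; inactive = the rest.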 A selection follows. Entries with a potency or affinity are not part of this list.

What follows are compounds tested against Rac GTPase-activating protein 1 (Homo sapiens) (UniProt Q9H0H5) (assay: MgcRacGAP GTPase-activating activity inhibitors, confirmation, biochemical, ADP Hunter fluorescence, primary and confirmatory (AID 624330;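 also: fluorescence reports GDP produced by GAP-driven GTP hydrolysis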)). Conditions: MgcRacGAP-stimulated Rac1 GTP hydrolysis, at 30 µM, hits give high values, GST-tagged Rac1 F28L mutant substrate.
Sequence of Rac GTPase-activating protein 1 (Homo sapiens) (Q9H0H5 whole entry, looked up): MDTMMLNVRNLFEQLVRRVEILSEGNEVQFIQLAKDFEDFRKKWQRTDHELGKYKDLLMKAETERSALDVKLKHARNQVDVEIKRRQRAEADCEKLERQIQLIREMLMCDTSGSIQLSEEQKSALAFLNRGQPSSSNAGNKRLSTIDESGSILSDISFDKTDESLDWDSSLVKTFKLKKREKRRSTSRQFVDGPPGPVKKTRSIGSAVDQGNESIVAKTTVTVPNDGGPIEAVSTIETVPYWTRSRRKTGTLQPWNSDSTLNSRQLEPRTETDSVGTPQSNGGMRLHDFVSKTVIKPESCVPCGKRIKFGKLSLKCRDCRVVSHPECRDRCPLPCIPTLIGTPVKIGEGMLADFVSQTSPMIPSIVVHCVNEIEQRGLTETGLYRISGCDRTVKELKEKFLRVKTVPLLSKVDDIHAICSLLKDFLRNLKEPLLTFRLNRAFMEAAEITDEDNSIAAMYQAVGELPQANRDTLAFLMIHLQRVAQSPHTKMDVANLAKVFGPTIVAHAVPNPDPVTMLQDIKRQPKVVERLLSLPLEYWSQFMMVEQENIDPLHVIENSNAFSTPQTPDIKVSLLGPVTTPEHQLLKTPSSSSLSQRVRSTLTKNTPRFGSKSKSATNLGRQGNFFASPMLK

inhibition, inactive:
CCOC(=O)C1CCN(C(=O)C2CCN(C(=O)c3ccc([N+](=O)[O-])cc3)CC2)CC1 12%, CCOC(=O)c1ccc(-n2c(=S)sc3c(=O)[nH]c(C)nc32)cc1 16.1%, C=CCNC(=O)C(=O)N/N=C/c1cccc(Br)c1 5.98%, O=C(O)c1ccccc1-c1c2cc(I)c(=O)c(I)c-2oc2c(I)c(O)c(I)cc12 28.3%, O=c1ccc2c(-c3ccccc3S(=O)(=O)O)c3ccc(O)c(O)c3oc-2c1O 42.2%, O=C(NCc1ccccc1)c1onc(CS(=O)(=O)c2ccccn2)c1C(=O)NCc1ccccc1 -5.99%, NC(=O)C(c1ccc(Cl)cc1)c1ccc(Sc2ccc(Cl)cc2)nn1 (configuration not stated) 11.6%, Nc1cccc(C(=O)Nc2cccc3ncccc23)c1 -7.17%, C=CC(=O)N1C/C(=C/c2ccc(Cl)cc2)C(=O)/C(=C\c2ccc(Cl)cc2)C1 13.6%, O=C(/C=C/c1ccc(Cl)c(Cl)c1)N1CCOCC1 -0.69%, O=C1/C(=C/c2ccccc2)CN(C(=O)CCN2CCOCC2)C/C1=C\c1ccccc1 27.7%, CCOC(=O)N1C/C(=C\c2ccccc2)C(=O)/C(=C/c2ccccc2)C1 12.1%, C=CC(=O)N1C/C(=C/c2ccc(F)cc2)C(=O)/C(=C\c2ccc(F)cc2)C1 13.1%, C=CC(=O)N1C/C(=C/c2ccccc2)C(=O)/C(=C\c2ccccc2)C1 26.6%, O=C(CCC(=O)N1CCOCC1)Nc1ccc(Cl)c(Cl)c1 5.89%, CCN(CC)CCC(=O)N1c2ccccc2Sc2ccc(Cl)cc21 2.76%, O=C(Nc1ccc(N2CCOCC2)cc1)c1ccc(Cl)c(S(=O)(=O)N2CCCCC2)c1 0.26%, CC1CC(=O)C2=C(C1)Nc1nc3ccccc3n1C2c1cccnc1 (configuration not stated) 6.35%, O=C(COc1cccc2cccnc12)Nc1cccc(S(=O)(=O)N2CCCC2)c1 7.88%, CCCCCCc1ccc(N2C[C@H](Cc3ccccc3)[C@@H](CC(=O)Nc3ccccc3)C2=O)cc1 3.37%, COc1cc(OC)c(N(C)C(=O)c2cn(C)c(=O)c3cc(OC)c(OC)cc23)cc1Cl 9.25%, COC(=O)c1ccc(CNC(=O)C2CCC(=O)N(CCN3CCOCC3)C2)cc1 (configuration not stated) 6.54%, CCOC(=O)N1CCC(Nc2c([N+](=O)[O-])cc(C(=O)O)cc2[N+](=O)[O-])CC1 9.55%, Cc1ccc(NC(=O)COC(=O)COc2cccc3c2OC(C)(C)C3)cc1S(=O)(=O)N1CCOCC1 5.48%, CC1=C(C(=O)N(C)C)CC(CC(=O)NCCN2CCOCC2)C(=O)N1CCC1=CCCCC1 (configuration not stated) 19.4%, COc1ccc(OC(=O)N2C/C(=C/c3ccccc3)C(=O)/C(=C\c3ccccc3)C2)cc1 -4.51%, O=C1/C(=C\c2ccccc2)CCC/C1=C/c1ccccc1 -6.55%, CCOC(=O)C1(C)C=C(Nc2ccc(C)cc2)C(=O)N1c1ccc(C)cc1 (configuration not stated) 1.9%, CCOC(=O)C1(C)C=C(Nc2ccc(NC(C)=O)cc2)C(=O)N1c1ccc(NC(C)=O)cc1 (configuration not stated) 4.87%, CC(C)N1C(=O)c2ccccc2C1C(=O)NCCc1ccccc1 (configuration not stated) 3.65%, COCC(=O)N(Cc1cc2cccc(C)c2[nH]c1=O)c1ccccc1 2.29%, CCOc1ccc(OCCC(=O)OCC(=O)c2c(N)n(CC(C)C)c(=O)n(C)c2=O)cc1 15%, Cc1cc(C)c2c(c1)NC(c1cc3c(cc1Br)OCO3)C1CC=CC21 (configuration not stated) -0.13%, O=C(O)C1Nc2c(Cl)cc(Cl)c(Cl)c2C2C=CCC12 (configuration not stated) 17.2%, CC1Cc2cc(S(=O)(=O)N3CCC(C(=O)N(C)Cc4ccccc4)CC3)ccc2N1C(=O)C1CC1 (configuration not stated) 8.31%, Fc1ccc(-n2cc(CNCCc3ccncc3)c(-c3ccccc3Cl)n2)cc1 1.7%, CCOc1ccc(OCC(=O)Nc2cc(Cl)ccc2-n2cncn2)cc1 20.4%, CCN(C(=O)COC(=O)CCCc1c[nH]c2ccccc12)c1c(N)n(Cc2ccccc2)c(=O)[nH]c1=O -4.19%, O=c1oc2ccc(Cl)cc2nc1/C=C(\O)c1ccco1 25%, Cc1ccc2oc(=O)c(/C=C(\O)c3cccs3)nc2c1 15.8%, Cc1ccc2oc(=O)c(/C=C(\O)c3ccco3)nc2c1 18.2%, O=c1oc2ccc(Cl)cc2nc1/C=C(\O)c1cccs1 19.2%, CN(CCO)c1cc(NCCCN2CCC(Cc3ccccc3)CC2)c2nonc2c1[N+](=O)[O-] 4.68%, O=C(Nc1ccncc1)c1ccc(Cl)c(Cl)c1 4.24%, Cc1ccc(C(=O)Nc2ccncc2)cc1[N+](=O)[O-] 10.1%, Cc1ccc(NC(=O)c2ccc(-n3cccn3)c([N+](=O)[O-])c2)cc1 6.01%, O=C(Nc1ccc(NC(=O)c2ccc(Cl)cc2Cl)cc1)c1ccc2c(c1)OCO2 5.16%, COc1ccc(N(C(=O)/C=C/c2ccccc2)C2=CC3CCC(C2)N3C)cc1 (configuration not stated) 1.64%, COc1cc2[nH]c(C(=O)N3CCC(Cc4ccccc4)CC3)cc2c(OC)c1OC 4.96%, Cc1ccc(-n2nc(C)c3c2OC(N)=C(C#N)C3c2ccc(F)cc2)cc1 (configuration not stated) 6.17%, Cc1c(C(=O)N/N=C/c2cccs2)nc2ccccn12 4.8%, Cc1cc(N)ccc1NC(=O)c1ccccc1 6.01%, CC(C)(C)N1C(=O)c2ccc(C(=O)Nc3cc(C(=O)O)cc(C(=O)O)c3)cc2C1=O 13.1%, CC(C)(C)N1C(=O)c2ccc(C(=O)Nc3ccc(C(=O)O)cc3)cc2C1=O 1.96%, Cc1ccc(C(=O)Nc2ccc(O)cc2C(=O)O)cc1 14.9%, CC(C)CN1C(=O)c2ccc(C(=O)Nc3ccc(O)cc3C(=O)O)cc2C1=O 15.1%, CCN1C(=O)c2ccc(C(=O)Nc3c(C)cc(C)cc3C)cc2C1=O -2.89%, Cc1ccc(N2C(=O)c3ccc(C(=O)N4CCOCC4)cc3C2=O)cc1C -11.3%, O=C(COC(=O)c1ccc(O)cc1O)c1ccc(Cl)cc1 2.91%, CCCOP(=O)(c1ccc(N(C)C)cc1)C(O)c1ccccc1OC (configuration not stated) 4.57%, Nc1ccc2c(c1)C(=O)c1ccc(N)cc1-2 22.8%, Nc1ccc2c(c1)C(=O)c1ccccc1-2 18.2%, Nc1ccc2c(c1)C(=O)c1cc(Cl)c(Cl)cc1-2 7.4%, Nc1cc2c(cc1Cl)-c1ccc(Cl)cc1C2=O 3.85%, CCOC(=O)C1CCN(CCC(=O)Nc2ccccc2)CC1 12.6%, Cc1cccc(NC(=S)NCc2cccs2)c1 9.05%, O=C(/C=C/c1ccc(F)cc1)NC(Cc1c[nH]c2ccccc12)C(=O)O (configuration not stated) -4.83%, COc1cc(C(=O)N[C@@H](Cc2c[nH]c3ccccc23)C(=O)O)cc(OC)c1OC 1.53%, Cc1nn(-c2ccccc2)c(NC(=O)c2cccs2)c(-c2ccccc2)c1=O 0.27%, Cc1cccc(NC(=O)N2CCCCCC2)c1 4.32%, CCc1cc2c(SCc3ccc(C(=O)OC)o3)ncnc2s1 7.63%, CC(=O)NN1C(=O)/C(=C\c2ccc(Cl)cc2)SC1=S 7.77%, COc1cc(/C=C2\SC(=S)N(Nc3ccccc3)C2=O)cc(OC)c1OC 11.2%, CCOc1cc(/C=C2\SC(=S)N(Nc3ccccc3)C2=O)ccc1O 11.1%, O=C1/C(=C\c2ccc(O)cc2)SC(=S)N1c1cccnc1 2.66%, CC(=O)NN1C(=O)/C(=C\c2ccc(C)cc2)SC1=S 9.68%, O=C(NN1C(=O)/C(=C/c2cccs2)SC1=S)c1ccncc1 8.88%, COc1cccc(/C=C2\SC(=S)N(NC(=O)c3ccncc3)C2=O)c1 15.5%, O=C1/C(=C\c2ccc(O)cc2)SC(=S)N1Cc1ccccc1 10.6%, N/C(=N\OC(=O)Cc1ccc(-c2ccccc2)cc1)c1cccnc1 5.49%, CCNC(=S)N1C2CCC1CC(NC(=O)NC1CCCCC1)C2 (configuration not stated) 1.32%, c1ccc(-n2ncc3c(N4CCN(CCOc5cccc6ccccc56)CC4)ncnc32)cc1 -0.49%, CCCCOC(=O)c1cc(Cl)c(O)c(OC)c1 13.4%, CC(NC(=O)c1ccc(F)cc1)c1ccc(F)cc1 (configuration not stated) 4.7%, O=C(Nc1ccccc1)C(Cc1ccccc1)c1ccccc1 (configuration not stated) -2.68%, CCOc1ccc(N2CC(C(=O)Nc3cc(OCC)c(N4CCOCC4)cc3OCC)CC2=O)cc1 (configuration not stated) 2.59%, CCN1CCN(C(=O)C2(NC(=O)Nc3ccccc3Cl)CCCCC2)CC1 2.74%, O=c1ccc(-c2ccccc2)no1 1.17%, Cc1ccc(S(=O)(=O)CCC(=O)OCC(=O)Nc2cc(F)ccc2C)cc1 1.06%, CCOC(=O)CC1C(=O)NCCN1S(=O)(=O)c1cccc(C(F)(F)F)c1 (configuration not stated) 7.16%, O=C(Nc1ncnc2sc3c(c12)CCCC3)c1ccncc1 -0.48%, O=C(NN1C(=O)/C(=C/c2ccc(O)cc2)SC1=S)c1cccc(O)c1 30.8%, O=C(CCCN1C(=O)/C(=C\c2ccccc2)SC1=S)Nc1ccc(O)cc1C(=O)O 12.8%, O=C(O)c1ccc(/C=C2\SC(=S)N(NC(=O)c3ccccc3)C2=O)cc1 8.51%, Cc1ccc(/C=C2\SC(=S)N(CCC(=O)NNC(=O)c3ccc(O)cc3)C2=O)cc1 6.6%, O=C(NN1C(=O)/C(=C/c2cccc(O)c2)SC1=S)c1ccccc1O 5.04%, COc1cc(/C=C2\SC(=S)N(NC(=O)c3ccccc3OC)C2=O)ccc1O 8.13%
